# Results: PubChem BioAssay (NCI)
# About 83,000 compounds went through this panel and 20% of them were active in at least one assay; those are over-represented in the sample as a whole.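 Step 1: grow cells in 96-well plates. Step 2: add test compound at a single concentration. Step 3: incubate 48 h. Step 4: record percent growth.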 Unmarked numbers belong to inactive results. Calls of active or inactive are those of the source. The calls were made as follows: active = growth percent below 10; inactive = the rest.
# Test system: HCT-116 colon
# Experiment: NCI-60 one-dose screen, 48 h (100 = growth as untreated, 0 = no growth, -100 = all killed)
# Details: 10 µM unless noted
row,SMILES,growth
1,COc1cc(-c2nccc3[nH]c(-c4ccc5cc[nH]c5c4)nc23)cc(OC)c1OC,4.37% (active)
2,COc1ccc(/C=C/C(=O)c2cccc(OCCCCOc3cccc(C(=O)/C=C/c4ccc(OC)c(OC)c4)c3)c2)cc1OC,58.6%
3,CC(C)COc1nc2c(c(=O)n(C)c(=O)n2C)n1C,107%
4,NC(=O)c1c(NC(=O)c2ccc3ccccc3c2)sc2c1CCC(=O)C2,7.15% (active)
5,C=C1C(=O)O[C@H]2[C@H]1CC/C(COC(=O)NCc1ccc(Cn3c(=O)sn(CCCCC)c3=O)cc1)=C\CC[C@@]1(C)O[C@@H]21,-12.3% (active)
6,COc1cc(OC)c(/C=C/C(=O)c2c(OC)cccc2OC)c(OC)c1,9.06% (active)
7,COC1=CC(c2ccc[nH]2)=N/C1=C\c1[nH]c(C)c(C)c1CCC(=O)OCc1ccccc1,-76% (active)
8,CCCCCCCCCCC(CN(CC)CC)C(O)c1ccccc1 (centres undefined),20.7%
9,CCOC(=O)C1=C(c2ccccc2)N=C2SC=C(c3ccc(Cl)cc3)N2C1c1ccc(Br)cc1 (centres undefined),64.9%
10,O=C(COc1ccc(-c2nc3cc(Cl)c(Cl)cc3[nH]2)cc1)N=Nc1c(O)[nH]c2ccc(Cl)cc12,54.4%
11,Cn1ccc(=O)c(C(=O)Nc2nsc3ccc([N+](=O)[O-])cc23)c1,56.2%
12,COC(=O)[C@]1(C)CCC[C@]2(C)[C@H]3C[C@H]4C(C(C)C)=C[C@]3(CC[C@H]21)[C@@H]1C(=O)CC[C@H](OCCC#N)[C@@H]14,77.6%
13,O=c1c2ccccc2n2cnc3ccc(Cl)c1c32,65.7%
14,Cc1cc(=O)n(C(=O)Nc2ccccc2Cl)c2cc(O)ccc12,101%
15,Cn1cc(-c2nonc2-c2cn(C)c3ccccc23)c2ccccc21,11.6%
16,COc1ccc(C(C)=O)cc1S(=O)(=O)Nc1c(N)nc(SC)[nH]c1=O,100%
17,O=C(/C=C(/C=C/c1ccc2[nH]ccc2c1)OB(F)F)/C=C/c1ccc2[nH]ccc2c1,-79% (active)
18,NC(=O)C(=O)c1ccccc1NC=O,93.1%
19,O=S(=O)(Nc1cc(F)cc(Cl)c1)c1ccc(-c2cnc(C3CC3)o2)cc1,28.1%
20,COc1ccc(NC2=C(I)C(=O)c3ncccc3C2=O)cc1,2.09% (active)

row,SMILES,growth
1,COc1cc2ncnc(Nc3ccc(F)c(Cl)c3)c2cc1OCC(=O)N1CCN(c2ccccc2)CC1,67.7%
2,N#Cc1nc(-c2ccccc2)oc1S(=O)(=O)N1CCN(c2ccccc2)CC1,44.9%
3,COc1ccc2cc1Oc1ccc(cc1)C[C@H]1c3c(cc4c(c3Oc3cc5c(cc3OC)CCN(C)[C@@H]5C2)OCO4)CCN1C,19.2%
4,Nc1cnc(C(=O)NNc2nc3cc(F)ccc3n3cccc23)cn1,36%
5,Cc1ccc(-c2nc([P+](c3ccccc3)(c3ccccc3)c3ccccc3)c(S(=O)(=O)c3ccc(C)cc3)o2)cc1,-68.6% (active)
6,Cc1cccc(/C=C/c2c(C(=O)/C=C/c3ccccc3)c(C)nc3ccccc23)c1,-56.3% (active)
7,Cc1c2cnccc2c(C)c2c1c1cc(C#N)ccc1n2C,-22.9% (active)
8,COc1ccc(C(=O)/C=C/c2c(C(F)(F)F)nc3ccccn23)cc1OC,-34.1% (active)
9,O=C1NC(=O)C(Cc2ccc(OCc3ccc(-c4ccc(Cl)cc4Cl)cc3)cc2)S1 (centres undefined),38.6%
10,CSc1oc(C)nc1[P+](c1ccccc1)(c1ccccc1)c1ccccc1,33.4%
11,COc1cc2cc(NCc3cccc(Cl)c3)nc(C)c2cc1OC,8.02% (active)
12,NS(=O)(=O)c1ccc(N=Nc2c(O)n(Cc3ccccc3)c3ccc(Cl)cc23)cc1,69.3%
13,COc1cc(NS(=O)(=O)c2ccc(-c3cnc(C4CC4)o3)cc2)ccc1F,20.9%
14,O=S(=O)(Nc1ccc(Cl)c(C(F)(F)F)c1)c1ccc(-c2cnc(C3CC3)o2)cc1,10.1%
15,O=C(N/N=C/c1ccc(Cl)cc1)c1[nH]c2ccc(Cl)cc2c1-c1ccccc1,7.64% (active)
16,O=C(/C=C/c1cccs1)Nc1ncc(Cc2ccccc2F)s1,28.6%
17,C=CCc1c(O)c(C(=O)/C=C/c2ccccc2)c(OC)c2ccoc12,22.9%
18,O=S(=O)(Nc1cc(Cl)ccc1Cl)c1ccc(-c2cnc(C3CC3)o2)cc1,21.5%
19,CN(C)c1ccc(C(=O)OCCCCCCl)cc1,96.7%
